# Results taken from PubChem BioAssay AID449739 (Vanderbilt High Throughput Screening Facility, 2010).
# Screen size: about 100,000 compounds; about 4,200 (4.2%) were called active. The full list was thinned out, with actives kept by preference. A number with no mark means an inactive call.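 The calls were made as follows: active = single-dose well whose peak fluorescence ratio is a statistical outlier from its plate by either plate-standardised score or position-corrected B-score; inactive = the rest.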
# Molecular target: Voltage-dependent T-type calcium channel subunit alpha-1H (Homo sapiens) (UniProt O95180)
# Sequence (O95180 whole entry, looked up): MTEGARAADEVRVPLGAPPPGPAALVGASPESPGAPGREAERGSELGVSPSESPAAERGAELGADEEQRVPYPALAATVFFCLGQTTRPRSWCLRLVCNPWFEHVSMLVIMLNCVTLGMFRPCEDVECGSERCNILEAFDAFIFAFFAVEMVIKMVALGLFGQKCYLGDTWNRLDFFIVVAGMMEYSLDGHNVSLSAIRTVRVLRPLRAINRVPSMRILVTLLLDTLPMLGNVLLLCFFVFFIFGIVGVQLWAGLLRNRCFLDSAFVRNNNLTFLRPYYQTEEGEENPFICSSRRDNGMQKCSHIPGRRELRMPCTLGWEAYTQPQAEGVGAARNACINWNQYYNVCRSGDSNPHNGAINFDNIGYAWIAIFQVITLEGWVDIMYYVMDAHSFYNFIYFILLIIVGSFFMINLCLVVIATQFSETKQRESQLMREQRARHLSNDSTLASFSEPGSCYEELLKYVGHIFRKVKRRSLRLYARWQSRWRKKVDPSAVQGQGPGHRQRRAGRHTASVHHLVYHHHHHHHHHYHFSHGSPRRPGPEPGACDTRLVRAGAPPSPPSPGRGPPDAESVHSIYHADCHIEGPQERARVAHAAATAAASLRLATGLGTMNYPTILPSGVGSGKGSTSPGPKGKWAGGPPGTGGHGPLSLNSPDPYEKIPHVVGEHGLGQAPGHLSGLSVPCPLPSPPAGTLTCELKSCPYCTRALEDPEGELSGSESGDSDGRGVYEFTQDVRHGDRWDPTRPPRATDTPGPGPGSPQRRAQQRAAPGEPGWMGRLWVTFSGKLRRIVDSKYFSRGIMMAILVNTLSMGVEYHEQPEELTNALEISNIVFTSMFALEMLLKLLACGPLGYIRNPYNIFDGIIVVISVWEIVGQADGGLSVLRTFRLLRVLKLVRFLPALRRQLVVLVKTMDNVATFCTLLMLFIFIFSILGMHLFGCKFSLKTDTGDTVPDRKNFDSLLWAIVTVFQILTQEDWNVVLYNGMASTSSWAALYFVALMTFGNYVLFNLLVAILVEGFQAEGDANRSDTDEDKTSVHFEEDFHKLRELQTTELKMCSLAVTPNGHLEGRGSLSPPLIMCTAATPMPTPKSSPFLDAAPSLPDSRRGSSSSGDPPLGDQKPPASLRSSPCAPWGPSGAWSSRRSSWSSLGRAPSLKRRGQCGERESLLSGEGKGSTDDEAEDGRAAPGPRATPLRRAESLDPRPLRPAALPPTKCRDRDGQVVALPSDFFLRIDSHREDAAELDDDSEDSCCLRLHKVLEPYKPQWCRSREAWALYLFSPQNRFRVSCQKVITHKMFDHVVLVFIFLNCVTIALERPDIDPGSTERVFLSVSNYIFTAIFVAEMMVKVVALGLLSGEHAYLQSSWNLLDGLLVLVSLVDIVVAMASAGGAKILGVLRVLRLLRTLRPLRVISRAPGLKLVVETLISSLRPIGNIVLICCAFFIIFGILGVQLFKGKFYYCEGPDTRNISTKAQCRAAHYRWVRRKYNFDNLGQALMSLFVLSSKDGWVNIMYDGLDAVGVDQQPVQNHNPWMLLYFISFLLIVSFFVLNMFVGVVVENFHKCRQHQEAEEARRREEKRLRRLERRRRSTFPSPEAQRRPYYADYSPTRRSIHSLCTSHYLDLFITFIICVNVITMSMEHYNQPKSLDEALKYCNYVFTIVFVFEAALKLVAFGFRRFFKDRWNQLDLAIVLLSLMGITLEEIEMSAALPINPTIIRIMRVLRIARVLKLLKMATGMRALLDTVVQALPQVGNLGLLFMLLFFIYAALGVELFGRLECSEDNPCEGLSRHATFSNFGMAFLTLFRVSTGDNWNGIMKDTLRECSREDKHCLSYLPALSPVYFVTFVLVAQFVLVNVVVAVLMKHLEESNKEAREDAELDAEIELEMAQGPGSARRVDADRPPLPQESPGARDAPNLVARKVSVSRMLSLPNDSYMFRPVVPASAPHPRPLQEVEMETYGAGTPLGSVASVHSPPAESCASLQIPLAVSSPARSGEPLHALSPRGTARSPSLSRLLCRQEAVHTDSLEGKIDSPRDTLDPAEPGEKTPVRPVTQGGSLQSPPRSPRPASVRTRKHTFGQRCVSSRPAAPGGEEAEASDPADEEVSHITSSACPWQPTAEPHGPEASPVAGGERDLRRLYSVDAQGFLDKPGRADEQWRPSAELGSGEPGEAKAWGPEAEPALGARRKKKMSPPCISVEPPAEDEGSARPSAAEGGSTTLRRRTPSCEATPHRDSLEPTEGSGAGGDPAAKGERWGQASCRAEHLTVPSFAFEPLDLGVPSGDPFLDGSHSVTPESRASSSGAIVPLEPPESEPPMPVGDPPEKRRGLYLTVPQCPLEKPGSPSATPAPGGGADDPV
# Experiment: Cav3.2 calcium influx blockers – cell-based, Fluo-4 calcium fluorescence, FDSS, MLSMR library, primary screen (AID 449739)
# Conditions: Cav3.2-expressing cells, at 10 µM, active compounds read low
row,SMILES,B-score
1,Cc1ccccc1-c1nnc(SCC(=O)NCc2ccc3c(c2)OCO3)n1C,0.345
2,C=C(Br)Cn1c(CCCC)nc2ccccc21,-3.88 (active)
3,CC(NC(=O)c1cc(-c2ccccc2)on1)c1ccccc1 (centres undefined),0.962
4,CCOc1ccc2c(c1)cc(CN(C(=O)CC)C1CCCCC1)c1nnnn12,-4.82 (active)
5,COC(C[C@@H](O)[C@H](C)[C@H](O)COCc1ccccc1)OC,0.321
6,C[C@H]1CC[C@]2(O[C@@H](CCO)C[C@@H](O)[C@@H]2O)O1,-0.0046
7,O=C(Nc1ccc(-c2csc(Nc3cccc(C(F)(F)F)c3)n2)cc1)c1cccc(C(F)(F)F)c1,0.00365
8,CN1CCN(C(CNS(=O)(=O)c2cccs2)c2cccnc2)CC1 (centres undefined),-0.131
9,COc1ccc(N2CCN(C(=O)CCc3nc(-c4ccc(C)cc4)no3)CC2)cc1,-3.49 (active)
10,CC1(C)S[C@@H]2[C@H](NC(=O)COc3ccccc3)C(=O)N2C1C(=O)OCc1ccccc1 (some centres undefined),-1.43
11,COc1cc(C2OC(c3cc(OC)c(OC)c(OC)c3)C(C)C2C)cc(OC)c1OC (centres undefined),-2.38
12,COC(=O)c1ccc(NC(=O)CN(c2ccc(C)cc2)S(=O)(=O)c2c(C)n[nH]c2C)cc1,-2.02
13,O=C(CSc1nnc(-c2ccccc2)o1)N1CCOCC1,-0.483
14,COc1cnc(SCc2ccc(Cl)c(Cl)c2)nc1Cl,-1.35
15,CC1(C)S[C@@H]2[C@H](N=CN3CCCCCC3)C(=O)N2[C@H]1C(=O)O,0.247
16,CCN(CC)C(=O)CN(c1cccc(OC)c1)S(=O)(=O)c1ccc(C)cc1,0.247
17,C#CCOCCOCCOCCNc1nc(N2CCN(C(=O)[C@H](C(C)C)n3cc(CCO)nn3)CC2)nc(N2CCN(C(=O)[C@H](C(C)C)n3cc(CCO)nn3)CC2)n1,0.0404
18,CCCCCCCCCCCCN1[C@@H](CC(C)=O)c2cc(F)cc(F)c2S1(=O)=O,-0.475
19,CCO[C@H]1OC(C(=O)N2CCN(Cc3ccccc3)CC2)=C[C@@H](c2cn(C(C)=O)c3ccccc23)[C@@H]1CCCO,-1.16
20,CC(C)c1ccc(C(=O)NCCCc2ccccc2)cc1,-4.2 (active)
21,C#CCO[C@@H]1C[C@H](n2cnc3c(=O)[nH]c(NC(=O)C(C)C)nc32)O[C@@H]1CO,0.0144
22,O=C(CN1CCN(S(=O)(=O)/C=C/c2ccccc2)CC1)NC(=O)NCc1ccco1,0.253
23,CCOC(=O)N1CCN(C(=O)CN(C2CCCCC2)S(C)(=O)=O)CC1,-0.0305

row,SMILES,B-score
1,ONC(=Nc1ccc(Cl)cc1)c1ccccc1Cl,-1.41
2,CCOC(=O)C1CCCN(C(=O)CN(c2ccc(OC)cc2)S(=O)(=O)c2c(C)noc2C)C1 (centres undefined),0.012
3,CCc1ccc2ncc(C(=O)c3ccccc3)c(N3CCOCC3)c2c1,-0.907
4,COc1ccc2cc1Oc1ccc(cc1)C[C@H]1c3cc(c(OC)cc3CCN1C)Oc1c(O)c(OC)cc3c1[C@H](C2)N(C)CC3,1.81
5,COc1ccccc1NC(=O)CSc1nnc(Cc2cccn2C)n1-c1ccc(F)cc1,-2.37
6,CCC(=O)OCc1c(C(F)(F)F)nn(C)c1Oc1cccc(C(F)(F)F)c1,-5.08 (active)
7,COC(=O)C1=C(Nc2ccc(OC)cc2)C=C(C)C(C(=O)OC)C1c1ccc(C)cc1 (centres undefined),-5.75 (active)
8,Cc1cc(C(=O)CSc2nc(N)cc(=O)[nH]2)c(C)n1CCc1ccc(Cl)cc1,0.737
9,c1ccc(CSc2nnc(-c3ccco3)n2Cc2ccccc2)cc1,-4.26 (active)
10,Cc1nnc(NC(=O)Nc2ccc(Cl)c(Cl)c2)s1,-0.569
11,CCCc1nc2ccccc2c(=O)n1/N=C/c1ccc(O)c(O)c1,0.0906
12,COc1ccc2nc(SCC(=O)Nc3c(C)cc(C)cc3C)[nH]c2c1,-0.844
13,CCC(=O)Nc1ccc(C(=O)Nc2cc(C)on2)cc1,0.744
14,COc1ccc(-c2nnn(CC(=O)N(CCO)C(C(=O)NC3CCCC3)c3ccc(F)cc3)n2)cc1 (centres undefined),-1.11
15,COc1cccc(N(C(=O)c2ccn[nH]2)C2(C(=O)Nc3c(C)cccc3C)CCCCC2)c1,-4.96 (active)
16,Cc1ccc(Nc2nc(-c3sc(NC(=O)c4ccccc4)nc3C)cs2)cc1,-0.00441
17,Cc1ccccc1NC(=O)CNc1ccccc1N1CCCCC1,-8.5 (active)
18,NS(=O)(=O)c1cccnc1Nc1cccc(Cl)c1,-0.12
19,Cc1ccc(CNC(=O)C2CC(c3ccccc3[N+](=O)[O-])=NO2)o1 (centres undefined),-1.03
20,COc1ccc(-c2cc(C(=O)n3cnc4ccccc43)c3ccccc3n2)cc1,-0.0392
21,CCOC(=O)c1ccc(NC(=O)c2nc[nH]c2C(=O)NCc2ccccc2)cc1,-0.706
22,O=C(CCc1ccc(S(=O)(=O)NC2CCCCC2)cc1)NCc1ccccc1,-2.7
23,COc1ccc2c(c1)CCNC2Cc1ccc(OC)c(O)c1 (centres undefined),0.0462

row,SMILES,B-score
1,Fc1ccc(-c2nnc(CSc3nnc(-c4ccc5c(c4)OCO5)o3)o2)cc1,-0.34
2,CCCN(CCC)C(=O)C1c2ccccc2Oc2ccccc21,-4.57 (active)
3,COc1ccc(NC(=S)N2N=CCC2c2ccccc2)cc1 (centres undefined),0.319
4,CCCCn1ccnc1C(=O)c1cccc(S(=O)(=O)N2c3ccccc3CC2C)c1 (centres undefined),-5.72 (active)
5,CCOc1cc(C)c(Cl)cc1S(=O)(=O)n1nnc2ccccc21,-2.51
6,O=C(NCc1ccccc1)C1=C[C@H](C2CC2)C[C@H](OCc2ccc(CO)cc2)O1,-0.049
7,CC(=O)c1ccc(Cc2ncc(C(F)(F)F)cc2Cl)s1,-0.288
8,COc1ccc(NC(=O)CSc2nc(N)c(-c3ccccc3)c(=O)[nH]2)cc1,0.0212
9,Oc1c(Cl)cc(Cl)c(Cl)c1Cc1c(O)c(Cl)cc(Cl)c1Cl,-5.05 (active)
10,CCN(CC)S(=O)(=O)c1cccc(C(=O)Nc2ccccc2)c1,0.194
11,O=C(CN1CCOCC1)Nc1ccccc1,-0.393
12,Cc1ccc(C)c(NC(=O)C2CC(=O)N(C(C)C)C2)c1 (centres undefined),-0.00724
13,Cc1ccc(S(=O)(=O)N(CC(=O)N2CCc3ccccc3C2)c2cccc(Cl)c2)cc1,-5.57 (active)
14,COC(=O)C(C)n1cnc2c(nnn2-c2cccc(Cl)c2)c1=O (centres undefined),-0.438
15,COc1ccc(CNC(=O)[C@@H]2CC=C[C@@H]3CCN(C4CC4)C(=O)[C@@H]32)cc1,1.86
16,C=C(C)Cn1c(SCC(=O)NCc2ccco2)nc2sc3c(c2c1=O)CCC3,-0.92
17,CCOc1ccc(C2=CC(c3ccccc3)n3ncnc3N2)cc1 (centres undefined),-0.0885
18,Cc1cccc(N2CCN(C(=O)CN(C)S(=O)(=O)c3ccc4c(c3)CCC(=O)N4)CC2)c1C,1.04
19,COc1ccccc1OCCNc1cc(N2CCOCC2)ccc1[N+](=O)[O-],-0.763
20,CN(C)/C=C(\C#N)C(=O)c1cccnc1Oc1ccc(F)cc1F,0.526
21,Cc1ccc(C)c(NC(=O)CSc2nnc(Cc3cccn3C)n2-c2ccc(F)cc2)c1,-2.84
22,Cc1ccc(C)c(N2CCN(C(=O)CCCCn3c(=O)[nH]c4ccccc4c3=O)CC2)c1,-8.03 (active)
23,CCOC(=O)c1sc2nc(SC)nc(-c3ccccc3)c2c1N,-0.0983

row,SMILES,B-score
1,Nc1ccccc1SCc1cc([N+](=O)[O-])cc2c1OCOC2,-4.25 (active)
2,Cc1cc(/C=C2/SC(=O)N(CC(=O)OC(C)C)C2=O)c(C)n1C,0.168
3,CC1=C(N2CCN(c3ncccn3)CC2)CCC1=O,0.282
4,C=CCn1c(SCc2c(C(=O)OC)sc(N)c2C(=O)OC)nnc1-c1ccc(Cl)cc1,-3.5 (active)
5,c1cnc(Nc2nc(-c3ccc4ccccc4c3)cs2)nc1,0.515
6,C=CCNc1nc(N)c(C(=C(C#N)C#N)c2ccccc2)s1,-0.0432
7,O=C(Nc1ccc(Cl)c(Cl)c1)N1CC=C(c2ccccc2)CC1,-6.72 (active)
8,COc1ccc(N2CCN(C(c3cc4ccc(C)cc4[nH]c3=O)c3nnnn3C3CCCC3)CC2)cc1 (centres undefined),-2.59
9,Cc1cc([N+](=O)[O-])c(NC2CCCCC2)c([N+](=O)[O-])c1,-0.266
10,C/C=C(/C)C(=O)Nc1cccc(C2=NOC3(C2)C[C@@H](C(N)=O)N(C(=O)C2(C)CC2)C3)c1 (some centres undefined),-0.695
11,CN1CCN(C(=O)C2=C[C@H](c3ccc4c(c3)OCO4)C[C@H](OCc3ccc(CO)cc3)O2)CC1,0.346
12,Cc1cccc(C(=O)Nc2ccccc2-c2nnn(CC(=O)Nc3ccc4c(c3)OCCO4)n2)c1,0.0432
13,CCCCCCNS(=O)(=O)c1ccccc1Br,-1.42
14,CCCc1nc2ccccc2c(=O)n1NC(=O)c1c(O)c2ccccc2[nH]c1=O,-3.3 (active)
15,Cc1cc(C)cc(OCC(=O)NNC(=O)c2cc3ccccc3oc2=O)c1,0.0296
16,COc1ccc(NC(=O)c2c(SC)nsc2SC)cc1,0.226
17,COc1cc(OC)c(/C=N/NC(=O)c2ccc([N+](=O)[O-])cc2)cc1Br,-0.234
18,COC(C[C@@H]1O[C@@H]1C(=O)[C@@H](C)OCc1ccccc1)OC,0.0102
19,FC(F)(F)c1nc2ccccc2nc1N/N=C/c1ccc(Cl)cc1,-0.00807
20,Cc1ccccc1NC(=O)c1ccccc1,0.346
